Test results from publication PMC5540273 (PLoS ONE, 2017).

Assays:
Conditions in all cases: concentration: 1 μM, replicates: in singlicate; n = 1
[1] = system: HUNK
[2] = system: ICK
[3] = system: IGF1R
[4] = system: T1, IKK-alpha
T1 construct: gene CHUK

[5] = system: T2, IKK-beta
T2 construct: gene IKBKB

[6] = system: T3, IKK-epsilon
T3 construct: gene IKBKE

[7] = system: INSRR
[8] = system: INSR
[9] = system: IRAK1
[10] = system: IRAK3
[11] = system: IRAK4
[12] = system: ITK
[13] = system: JAK1(JH1domain-catalytic)
[14] = system: JAK1(JH2domain-pseudokinase)
[15] = system: JAK2(JH1domain-catalytic)
[16] = system: JAK3(JH1domain-catalytic)
[17] = system: T4, JNK1
T4 construct: gene MAPK8

[18] = system: T5, JNK2
T5 construct: gene MAPK9

[19] = system: T6, JNK3
T6 construct: gene MAPK10

[20] = system: KIT-autoinhibited
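Note: KINOMEscan kinase panel screen.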

Structure (SMILES)	%Inh [1]	%Inh [2]	%Inh [3]	%Inh [4]	%Inh [5]	%Inh [6]	%Inh [7]	%Inh [8]	%Inh [9]	%Inh [10]	%Inh [11]	%Inh [12]	%Inh [13]	%Inh [14]	%Inh [15]	%Inh [16]	%Inh [17]	%Inh [18]	%Inh [19]	%Inh [20]
Cc1ccc(NC(=O)Nc2cccc(Cl)c2)cc1-c1ccc(C(=O)Nc2ccncc2)cc1 [GSK1398468]	13%	6%	0%	0%	9%	15%	0%	0%	27%	100%	13%	16%	16%	6%	1%	0%	15%	14%	0%	0%
Cc1nnc(-c2ccc3occ(-c4ccc(S(C)=O)cc4)c3c2)[nH]1 (centres unmarked)	0%	0%	0%	26%	20%	0%	0%	4%	0%	66%	0%	13%	3%	90.4%	11%	22%	3%	26%	45%	11%
CCn1c(-c2cccnc2O)nc2cnccc21 [SB-736715]	0%	0%	0%	0%	0%	0%	0%	0%	0%	0%	0%	26%	0%	0%	0%	0%	0%	10%	1%	18%
CC(C)(C)c1ccc(C(=O)Nc2cn3cc(-c4cccnc4)ccc3n2)cc1	0%	0%	0%	21%	27%	11%	7%	0%	41%	30%	70%	24%	0%	45%	6%	2%	24%	0%	5%	0%
Cc1cccc(-c2nc(Nc3cccc(C(N)=O)c3)c3ccccc3n2)n1 [GW876019]	44%	0%	4%	0%	0%	0%	0%	0%	14%	10%	4%	8%	0%	78%	12%	15%	0%	0%	0%	10%
Cc1ccc(NC(=O)Nc2cc(C(C)(C)C)nn2-c2ccccc2)cc1 [GSK1014915]	0%	23%	8%	22%	20%	1%	0%	13%	23%	100%	23%	12%	0%	0%	13%	0%	45%	39%	10%	0%
O=c1cc(N2CCOCC2)nc2n(Cc3cccc(Cl)c3Cl)ccn12 [GSK2286295]	0%	3%	12%	0%	25%	10%	0%	5%	0%	3%	0%	4%	17%	0%	0%	0%	1%	30%	15%	0%
Cc1cc(-c2ccc3c(c2)CC[C@@H](N[C@@H](C)c2ccccc2)C3)cnc1N.Cl [GW412617]	0%	0%	0%	0%	0%	0%	31%	17%	76%	2%	71%	18%	12%	46%	34%	0%	36%	3%	4%	0%
Cl.O=C(Nc1cccc(-c2nn3ncccc3c2-c2ccnc(Nc3cccnc3)n2)c1)c1c(F)cccc1F [GSK312879]	0%	10%	25%	30%	31%	0%	9%	11%	28%	0%	28%	15%	15%	0%	23%	0%	14%	18%	19%	0%
COc1ccccc1CNC(=O)c1cc(C(=O)c2ccccc2C)c[nH]1 [GSK364507]	16%	11%	7%	9%	13%	20%	0%	8%	33%	0%	23%	16%	19%	0%	0%	0%	45%	9%	16%	0%
